Screens (PubChem BioAssay)
gsp ag = qHTS for Agonist of gsp, the Etiologic Mutation Responsible for Fibrous Dysplasia/McCune-Albright Syndrome: qHTS; gsp mutant cells, cAMP HTRF, 30 min; Potency, µM (titrated, usually from 76.9 µM), actives largely listed as activators; 340,000 tested, 0.13% active; active = well fitted activation curve with a large enough effect; inconclusive = small, poorly fitted or top-dose-only effect, or another doubt; inactive = no such curve, though single readings can be large or run the other way; cell line not stated here;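 note: phosphodiesterase inhibitor Ro 20-1724 added with compounds to block cAMP breakdown; nearly all actives have a fitted effect of over 60% in size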
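Cells in DMEM/10% FBS with G418 were pretreated with compounds in DMSO plus […] (300 uM stock) for 30 min at 37C. cAMP was measured by HTRF (cAMP-d2 plus anti-cAMP antibody-K) after 30 min at room temperature.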
RXFP1 agonist = qHTS Assay for Agonists of the Relaxin Receptor RXFP1 | Relaxin receptor 1 (Homo sapiens), Q9HBX9 | HEK293T-RXFP1 cAMP TR-FRET, 30 min; response scale: percent of porcine relaxin response, buffer zero | Potency, µM (doses to about 57.5 µM), actives largely listed as activators | 370,000 tested, 0.3% active | AID 2676, 2010; active = well fitted activation curve with a large enough effect; inconclusive = small, poorly fitted or top-dose-only effect; note: nearly all actives have a fitted effect of over 60% in size
Target sequence (Q9HBX9 whole entry, looked up): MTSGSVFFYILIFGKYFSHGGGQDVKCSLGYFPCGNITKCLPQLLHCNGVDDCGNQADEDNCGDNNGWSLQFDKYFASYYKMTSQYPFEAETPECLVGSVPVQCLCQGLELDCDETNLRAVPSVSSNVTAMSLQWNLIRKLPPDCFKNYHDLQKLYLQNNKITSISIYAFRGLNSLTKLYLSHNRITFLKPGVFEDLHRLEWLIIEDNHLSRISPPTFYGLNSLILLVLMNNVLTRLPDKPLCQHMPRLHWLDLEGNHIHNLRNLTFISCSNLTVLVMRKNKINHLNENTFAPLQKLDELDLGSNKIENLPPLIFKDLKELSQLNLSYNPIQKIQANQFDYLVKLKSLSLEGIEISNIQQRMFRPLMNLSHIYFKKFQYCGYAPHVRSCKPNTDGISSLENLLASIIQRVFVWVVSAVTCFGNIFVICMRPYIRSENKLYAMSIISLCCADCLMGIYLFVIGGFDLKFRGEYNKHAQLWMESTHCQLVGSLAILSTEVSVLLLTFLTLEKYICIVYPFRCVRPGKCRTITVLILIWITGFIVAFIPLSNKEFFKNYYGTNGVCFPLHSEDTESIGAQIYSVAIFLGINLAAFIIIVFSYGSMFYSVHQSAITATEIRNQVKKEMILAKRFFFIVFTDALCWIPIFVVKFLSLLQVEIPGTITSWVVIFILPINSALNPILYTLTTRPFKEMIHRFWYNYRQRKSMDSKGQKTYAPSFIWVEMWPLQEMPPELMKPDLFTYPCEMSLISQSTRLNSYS
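HEK293 cells stably expressing RXFP1, treated 30 min at 37C with compounds plus PDE4 inhibitor Ro 20174; cAMP measured by HTRF TR-FRET. Normalized to buffer and 29 nM porcine relaxin; EC50 by Hill fit.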
RXFP1 antagonist = qHTS Assay for Antagonists of the Relaxin Receptor RXFP1 | Relaxin receptor 1 (Homo sapiens), Q9HBX9 | HEK293-RXFP1, relaxin-stimulated cAMP HTRF, 30 min; stronger effect = lower value | activity change, negative = inhibition, % at 57.5 µM | 350,000 tested, 0.59% active | AID 1259400, 2018;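 active = activity change of -60% or lower, but not beyond a set lower limit; inconclusive = change between -60% and -40%, or beyond the set limit; inactive = change above -40%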
pAkt inh = HTS Assay for Inhibitors of Akt Phophorylation: Primary Screen; AID 651550, 2012; activity change, % for hits at 50 µM; Neuro2A IGF-stimulated pAkt S473 HTRF, 20 min; stronger effect = lower value; 360,000 tested, 0.32% active; in the data active = activity change below about -80%; inconclusive = mostly about -51% to -80%
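Single-point screen (50 µM final compound) in Neuro2A cells stimulated 20 min with 6 nM IGF at 37 deg C. After lysis, Ser473-phosphorylated Akt read by HTRF (ex 330 nm, em 615/665 nm) as the 665/615 ratio.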
gsp antag = qHTS for Antagonists of gsp, the Etiologic Mutation Responsible for Fibrous Dysplasia/McCune-Albright Syndrome: qHTS; gsp-mutant cells, cAMP HTRF, 30 min; Potency, µM (highest dose often 76.9 µM), most hits filed as inhibitors; 340,000 tested, 0.4% active; AID 624288, 2012; calls by dose curve; cell line not stated here;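 note: intracellular cAMP measured with PDE inhibitor Ro 20-1724 present during compound exposure; nearly all actives have a fitted effect of over 65% in size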
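HTRF cAMP measurement after 30 min RT detection following 30 min, 37C compound treatment alongside […] (added as 300 uM solution) in G418-selected cells seeded at 2000/well and grown 16–24 h.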
ClpP mod = qHTS Assay for Activators of ClpP. ATP-dependent Clp protease proteolytic subunit (Bacillus subtilis (strain 168)), P80244. purified B. subtilis ClpP, FRET peptide cleavage, 20 min. Potency, µM (titrated, usually from 57.5 µM). 340,000 tested, 1.9% active; active = well fitted falling curve with a large enough effect; inconclusive = small, poorly fitted or top-dose-only effect; inactive = no such curve, though single readings can be large or run the other way; note: the source files actives as falling curves though it sought activators and does not explain the sign; nearly all actives have a fitted effect of over 65% in size
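Buffer: 100 mM Tris/HCl pH8, 100 mM KCl, 0.05% low protease BSA, 2.5% glycerol, 0.01% Tween-20. ClpP 10 microg/mL final; 20 min RT; delta FRET normalized to ADEP and DMSO controls.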
Of the large screens only hits and unclear results are named; the others gave an inactive call. An excerpt weighted towards active compounds, which were near 2.7% of everything screened.

CCCCc1ncc(/C=C(\Cc2cccs2)C(=O)O)n1Cc1ccc(C(=O)O)cc1	none (no result: gsp ag, RXFP1 agonist, pAkt inh, gsp antag, ClpP mod)
FC(F)(F)c1nnc2sc(-c3ccncc3)nn12	none
CCOC(=O)Cn1nc(/C=C/c2ccc(C(C)C)cc2)ccc1=O	ClpP mod 28µM
O=C1CCC(c2ccccc2)c2ccccc21 (configuration not stated)	none (no result: RXFP1 agonist)
COc1ccc(OC)c(/C(O)=C/C(=O)C(=O)Nc2cc(C)cc(C)c2)c1	pAkt inh -106.2%
COc1ccccc1N1CCN(C(=O)c2cnn(-c3ccc(C)c(C)c3)c2C2CCN(C(=O)OC(C)(C)C)CC2)CC1	none (no result: gsp ag, pAkt inh, gsp antag)
COc1ccc(NC(=O)N(O)C2(C#N)CCCCC2)cc1	none (no result: RXFP1 agonist)
Cc1cc(C)c(NC(=S)N(CCN(C)C)C(C)c2cccnc2)c(C)c1 (configuration not stated)	ClpP mod 16µM
C=CCNC(=S)Nc1ccc2nsnc2c1	ClpP mod 28µM
COC(=O)CNC(c1ccccc1)c1cc(Br)ccc1NC(=O)c1ccccc1 (configuration not stated)	ClpP mod inconclusive (no result: gsp ag, pAkt inh, gsp antag)
COc1ccc(-c2c(-c3cc(OC)cc(OC)c3)n(C)c3ccc(Br)cc23)cc1	none (no result: gsp ag, RXFP1 antagonist)
Nc1nc2nccc(-c3ccc(Cl)cc3)n2n1	none
COc1cc(-c2nc3ccc4ccccc4c3c3c2CCC3)cc(OC)c1OC	ClpP mod 25.1µM
CCOc1ccc(C(N)=O)cc1OC	ClpP mod 28.2µM
Cc1cc(CCCOc2c(C)cc(-c3noc(C(F)(F)F)n3)cc2C)on1	none (no result: gsp ag, RXFP1 agonist, pAkt inh, gsp antag, ClpP mod)
CCOC(=O)c1cc(CC)sc1NC(=O)c1ccc2c(c1)OCCO2	pAkt inh -113%, gsp antag inconclusive, ClpP mod 25µM
CCn1c(CNC(=O)c2ccccc2Br)nnc1SCC(=O)Nc1nncs1	ClpP mod 14µM
O=C(NCCc1csc(-c2cccnc2)n1)c1cccc(C(F)(F)F)c1	none (no result: gsp ag, RXFP1 antagonist, pAkt inh, gsp antag)
COc1cc2c(cc1OC)-c1cc(NC3CCCC3)nc(=O)n1CC2	ClpP mod 32µM
O=C(Nc1cccc(C(F)(F)F)c1)c1cccnc1NCCc1ccccc1	RXFP1 agonist inconclusive, ClpP mod 28.2µM
Cc1cc(SCC(=O)NCc2ccc(F)cc2)nc(=O)[nH]1	none (no result: gsp ag, RXFP1 antagonist, pAkt inh, gsp antag)
OCCOCCNc1ncnc2sc(-c3ccccc3)cc12	ClpP mod 31.6µM
CCCC(=O)N1CCN(c2ccc(NC(=O)c3cccs3)cc2)CC1	ClpP mod 16µM
CCOc1nc(CC(C)C)c2c(c1C#N)CC(C)(C)OC2	none (no result: ClpP mod)
CCOC(=O)c1cc(=O)n2c(nc3ccccc32)[nH]1	none (no result: gsp ag, RXFP1 antagonist)
CCN(CC)c1ccc(N2C(=O)CSC2=S)cc1	none
O=C(O)c1cc(-c2ccco2)nc2ccc(Br)cc12	gsp ag inconclusive, RXFP1 agonist 13µM
CSc1ccccc1NC(=O)c1c(Br)cnn1C	pAkt inh -122%
COc1ccc(-c2ccc(CCC(=O)O)n2CC2CCCO2)cc1 (configuration not stated)	none (no result: ClpP mod)
COc1ccc(Br)cc1/C=N/NC(=O)c1ccc2nc[nH]c2c1	none
CSc1ccc2[nH]c(=O)cc(C)c2c1	ClpP mod 35µM
COc1ccc(-c2ocnc2C(=O)Nc2ccccc2N2CCCCC2)cc1	ClpP mod 32µM
CN(C)CCN(C(=O)c1ccc2ccccc2c1)c1nc2cc3c(cc2s1)OCCO3	ClpP mod inconclusive
Cc1ccc(C)c(N2CCN(C(=O)c3cc4ccc5cccnc5c4[nH]3)CC2)c1	none (no result: gsp ag, pAkt inh, gsp antag)
O=C(NC(=S)NCCN1CCOCC1)c1ccccc1Br	ClpP mod 25.1µM
CCCCCCCCn1c2c(c(=N)c3ccccc31)CCC2	none (no result: ClpP mod)
COc1cccc(N(CC(=O)NCc2ccco2)C(=O)CCC(=O)Nc2nccs2)c1	gsp antag inconclusive (no result: ClpP mod)
CCN(CC)CCNC(=O)c1cc2c(-c3ccc(Cl)cc3)nn(C)c2s1	gsp ag inconclusive (no result: RXFP1 antagonist)
CCc1c(C)c2c(C)nn(-c3ccccc3)c2[nH]c1=O	ClpP mod inconclusive
Cc1ccc(C2NC(=O)NC3=C2CCc2ccccc23)cc1 (configuration not stated)	ClpP mod inconclusive
CN(C(=O)Nc1ccc(Cl)cc1)c1c2c(nn1C)CCCC2	pAkt inh -86.7%
CCN(CC)CCCNC(=O)CCC(=O)NNc1nc2ccccc2c2nc(C)nn12	none
N=C1N(c2ccccc2)C(=S)C(=Nc2ccccc2)N1c1ccccc1	none (no result: RXFP1 agonist)
CC(C)CN(C(=O)c1cc(=O)[nH]c2ccccc12)c1c(N)n(Cc2ccccc2)c(=O)[nH]c1=O	none (no result: ClpP mod)
Cc1cc(NC(=O)CSc2ccc3nnc(-c4ccccn4)n3n2)no1	gsp ag 6.31µM (no result: RXFP1 antagonist)
Cc1nc(NCc2ccco2)c2c3c(sc2n1)CCC3	none
c1ccc2c(C[C@@H]3CNCCN3CCC34CC5CC(CC(C5)C3)C4)cccc2c1	none (no result: gsp ag, RXFP1 agonist, RXFP1 antagonist)
CCC(C(=O)NCCCc1ccccc1)n1nc(C)c2c(C)n(-c3ccccc3)nc2c1=O (configuration not stated)	RXFP1 antagonist -62
COc1ccc(NC(=O)CC2C(=O)N(c3ccccc3)C(=O)N2CCc2sccc2C)cc1 (configuration not stated)	none (no result: gsp ag, RXFP1 antagonist, pAkt inh, gsp antag)
O=S(=O)(c1ccc(-c2cnc(C3CC3)o2)cc1)N1CCN(c2ccccc2F)CC1	ClpP mod 28µM (no result: gsp ag, RXFP1 antagonist, pAkt inh, gsp antag)
CCc1ccccc1NC(=O)c1cc(S(=O)(=O)N2CCc3ccccc32)ccc1F	none (no result: gsp ag, pAkt inh, gsp antag)
Cn1c(=N)c(S(=O)(=O)c2ccccc2)cc2c(=O)n3ccccc3nc21	ClpP mod 7.94µM
COc1ccc(-c2ccc(-c3nnc(-c4cc(OC)ccc4OC)o3)cc2)cc1	ClpP mod 16µM
CCCNC(=O)c1ccccc1NS(=O)(=O)c1ccc(OC)c(OC)c1	ClpP mod 32µM
COC(=O)c1[nH]c2cc(OC)ccc2c1NC(=O)CCN1CCN(c2cccc(C)c2C)CC1	ClpP mod 25µM
